Test results reported in PubChem BioAssay (EPA / NIEHS).
Several values for one entry are separate records, joined by “and”; a condition that tells them apart may be missing. Identical values can stand only once. Records with an inconclusive call do not appear. Activity calls are given as the source filed them. The calls were made as follows, unless noted: active = hit-call score of the fitted dose curve at least 0.9, where 1 is the maximum; inactive = score below 0.9.

Assays:
[1] = read-out: solute carrier (SLC22A1), SLC22A1 (gene 6580); test: LTEA_HepaRG_SLC22A1: Life Technologies and Expression Analysis (LTEA) Assay for solute carrier (SLC22A1) using HepaRG (AID 2283524); conditions: mRNA level, 48 h; actives raise or lower the signal
Procedure, shortened: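 HepaRG (human liver line), 48 h dosing in serum-free induction medium; 8 conc., half-log down from 100 uM, 0.5% DMSO vehicle, duplicates. Endpoint: SLC22A1 mRNA, qRT-PCR, housekeeping-normalized; gain/loss fit vs DMSO.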

[2] = read-out: Pyruvate Dehydrogenase Kinase 4 (PDK4), PDK4 (gene 5166); test: LTEA_HepaRG_PDK4: Life Technologies and Expression Analysis (LTEA) Assay for Pyruvate Dehydrogenase Kinase 4 (PDK4) using HepaRG (AID 2283525); conditions: mRNA level, 48 h; actives raise or lower the signal
Procedure, shortened: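 In this multiplexed human HepaRG expression assay, cells are treated 48 h with test chemicals across an eight-point range starting at 100 uM. PDK4 mRNA changes, normalized to ACTB/GAPDH/POLR2A, are fitted in both directions relative to vehicle.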

[3] = read-out: Nuclear factor erythroid 2-related factor 2 (Homo sapiens) (UniProt Q16236); test: LTEA_HepaRG_NFE2L2: Life Technologies and Expression Analysis (LTEA) Assay for Nuclear factor erythroid 2-related factor 2 (NFE2L2) Transcription Factor using HepaRG (AID 2283527); conditions: mRNA level, 48 h; actives raise or lower the signal
Procedure, shortened: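 Transcript level of NFE2L2 is the read-out, measured by microfluidic TaqMan qRT-PCR and normalized to three housekeeping genes. Human HepaRG cultures received test chemical for 48 h at up to 100 uM in half-log steps. Gain or loss of signal is fitted relative to 0.5% DMSO.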

[4] = read-out: succinate dehydrogenase complex iron sulfur subunit B (SDHB), SDHB (gene 6390); test: LTEA_HepaRG_SDHB: Life Technologies and Expression Analysis (LTEA) Assay for succinate dehydrogenase complex iron sulfur subunit B (SDHB) using HepaRG (AID 2283528); conditions: mRNA level, 48 h; actives raise or lower the signal
Procedure, shortened: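 HepaRG, 48 h exposure, 8-pt half-log series from 100 uM in 0.5% DMSO, duplicates. Readout: SDHB mRNA by Fluidigm qRT-PCR vs housekeeping genes; bidirectional fit relative to DMSO.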

[5] = read-out: Signal transducer and activator of transcription 3 (Homo sapiens) (UniProt P40763); test: LTEA_HepaRG_STAT3: Life Technologies and Expression Analysis (LTEA) Assay for Signal transducer and activator of transcription (STAT3) using HepaRG (AID 2283529); conditions: mRNA level, 48 h; actives raise or lower the signal
Procedure, shortened: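 Read-out is STAT3 mRNA level by qRT-PCR, normalized to three housekeeping genes, in human HepaRG liver cells treated for 48 h. Concentrations ran from 100 uM downward in half-log steps; curves were fitted for gain or loss relative to 0.5% DMSO.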

[6] = read-out: solute carrier (SLCO1B1), SLCO1B1 (gene 10599); test: LTEA_HepaRG_SLCO1B1: Life Technologies and Expression Analysis (LTEA) Assay for solute carrier (SLCO1B1) using HepaRG (AID 2283530); conditions: mRNA level, 48 h; actives raise or lower the signal
Procedure, shortened: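 Differentiated human HepaRG cells, plated 48 h, switched to serum-free induction medium and exposed in duplicate for 48 h to 8 half-log concentrations (top 100 uM) in 0.5% DMSO. SLCO1B1 mRNA by TaqMan qRT-PCR, normalized to ACTB/GAPDH/POLR2A.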

[7] = read-out: sulfotransferase 2A1 (SULT2A1), SULT2A1 (gene 6822); test: LTEA_HepaRG_SULT2A1: Life Technologies and Expression Analysis (LTEA) Assay for sulfotransferase 2A1 (SULT2A1) using HepaRG (AID 2283531); conditions: mRNA level, 48 h; actives raise or lower the signal
Procedure, shortened: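 Differentiated human HepaRG cells in serum-free induction medium were exposed for 48 h to eight half-log concentrations (top 100 uM, 0.5% DMSO). SULT2A1 mRNA was measured by qRT-PCR, normalized to ACTB, GAPDH and POLR2A, and fitted bidirectionally against DMSO.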

[8] = read-out: Transforming Growth Factor (TGFA), TGFA (gene 7039); test: LTEA_HepaRG_TGFA: Life Technologies and Expression Analysis (LTEA) Assay for Transforming Growth Factor (TGFA) using HepaRG (AID 2283532); conditions: mRNA level, 48 h; actives raise or lower the signal
Procedure, shortened: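 HepaRG (human liver line), 48 h exposure, 8 conc. half-log down from 100 uM, 0.5% DMSO vehicle, duplicates; serum-free induction medium. TGFA mRNA by TaqMan qRT-PCR, ACTB/GAPDH/POLR2A normalization; gain/loss fit vs DMSO.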

[9] = read-out: Transforming Growth Factor (TGFB1), TGFB1 (gene 7040); test: LTEA_HepaRG_TGFB1: Life Technologies and Expression Analysis (LTEA) Assay for Transforming Growth Factor (TGFB1) Transporter using HepaRG (AID 2283533); conditions: mRNA level, 48 h; actives raise or lower the signal
Procedure, shortened: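 Differentiated human HepaRG cells in serum-free induction medium were exposed in duplicate for 48 h to eight concentrations (top 100 uM, half-log steps, 0.5% DMSO). TGFB1 mRNA was quantified by qRT-PCR, normalized to ACTB, GAPDH, POLR2A, and fitted bidirectionally against DMSO.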

TIMP1, TIMP1 (gene 7076) = test: LTEA_HepaRG_TIMP1: Life Technologies and Expression Analysis (LTEA) Assay for TIMP1 using HepaRG (AID 2283534); conditions: mRNA level, 48 h; actives raise or lower the signal;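 also: TaqMan qRT-PCR signal normalized to ACTB GAPDH and POLR2A housekeeping genes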
Procedure, shortened: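 Differentiated human HepaRG cells in serum-free induction medium were exposed 48 h to chemicals (8 half-log concentrations, top 100 uM, 0.5% DMSO). TIMP1 mRNA was quantified by TaqMan qRT-PCR, normalized to ACTB/GAPDH/POLR2A; bidirectional fit versus DMSO.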

[10] = read-out: Tumor necrosis factor receptor 1 (TNFRSF1A), TNFRSF1A (gene 7132); test: LTEA_HepaRG_TNFRSF1A: Life Technologies and Expression Analysis (LTEA) Assay for Tumor necrosis factor receptor 1 (TNFRSF1A) using HepaRG (AID 2283535); conditions: mRNA level, 48 h; actives raise or lower the signal
Procedure, shortened: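 Differentiated human HepaRG cells were exposed in duplicate for 48 h in serum-free induction medium to eight concentrations (top 100 uM, half-log steps, 0.5% DMSO). TNFRSF1A mRNA was quantified by qRT-PCR, normalized to ACTB, GAPDH and POLR2A, then fitted bidirectionally against DMSO.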

[11] = read-out: Thyroid Hormone Responsive (THRSP), THRSP (gene 7069); test: LTEA_HepaRG_THRSP: Life Technologies and Expression Analysis (LTEA) Assay for Thyroid Hormone Responsive (THRSP) using HepaRG (AID 2283536); conditions: mRNA level, 48 h; actives raise or lower the signal
Procedure, shortened: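 mRNA induction or loss relative to 0.5% DMSO vehicle was fitted bidirectionally across an eight-point curve whose highest exposure was 100 uM. Human HepaRG liver cells received chemicals in duplicate over 48 h before RNA extraction.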

[12] = read-out: UDP glucuronosyltransferase (UGT1A1), UGT1A1 (gene 54658); test: LTEA_HepaRG_UGT1A1: Life Technologies and Expression Analysis (LTEA) Assay for UDP glucuronosyltransferase (UGT1A1) using HepaRG (AID 2283538); conditions: mRNA level, 48 h; actives raise or lower the signal
Procedure, shortened: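 Readout is UGT1A1 transcript level by qRT-PCR, normalized to three housekeeping genes, after 48 h chemical treatment of HepaRG cells. Concentrations ran from 100 uM down in half-log steps with 0.5% DMSO, and gain or loss relative to DMSO was fitted.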

[13] = read-out: UDP glucuronosyltransferase (UGT1A6), UGT1A6 (gene 54578); test: LTEA_HepaRG_UGT1A6: Life Technologies and Expression Analysis (LTEA) Assay for UDP glucuronosyltransferase (UGT1A6) using HepaRG (AID 2283539); conditions: mRNA level, 48 h; actives raise or lower the signal
Procedure, shortened: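 Human HepaRG cells were dosed for 48 h in serum-free induction medium with 0.5% DMSO vehicle, eight-point half-log series from 100 uM, in duplicate. UGT1A6 mRNA was measured by qRT-PCR, normalized to ACTB, GAPDH, POLR2A, and fitted bidirectionally against DMSO.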

[14] = read-out: X-box binding protein 1 (XBP1), XBP1 (gene 7494); test: LTEA_HepaRG_XBP1: Life Technologies and Expression Analysis (LTEA) Assay for X-box binding protein 1 (XBP1) using HepaRG (AID 2283540); conditions: mRNA level, 48 h; actives raise or lower the signal
Procedure, shortened: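 Differentiated human HepaRG cells in serum-free induction medium were exposed in duplicate for 48 h to eight half-log concentrations up to 100 uM in 0.5% DMSO. XBP1 mRNA was quantified by qRT-PCR, normalised to ACTB, GAPDH and POLR2A, with bidirectional fitting against DMSO.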

[15] = LTEA_HepaRG_LDH_cytotoxicity: Cytotoxicity Assessment in the Life Technologies and Expression Analysis (LTEA) Assay (AID 2283563; active = hit-call score of the fitted dose curve at least 0.9, where 1 is the maximum;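 as to AC50: LDH activity released into spent culture medium as a marker of cell death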)
Procedure, shortened: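 Differentiated human HepaRG cells, plated 48 h beforehand, were switched to serum-free induction medium and exposed for 48 h to eight half-log concentrations (top 100 uM) in 0.5% DMSO. LDH was measured in spent medium; activity was fitted relative to DMSO vehicle.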

[16] = ATG_XTT_Cytotoxicity: Cytotoxicity Assessment in the Attagene TRANS-FACTORIAL HepG2 Assay (AID 2283584; active = hit-call score of the fitted dose curve at least 0.9, where 1 is the maximum)
Procedure, shortened: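 HepG2 human liver cells, transiently transfected with multiple GAL4-UAS reporter units, were dosed and read at 24 h by XTT as cell number. Loss of signal was fitted relative to DMSO negative control baseline.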

[17] = target: Cellular tumor antigen p53 (Homo sapiens) (UniProt P04637); test: TOX21_p53_BLA_p2_ratio: Tox21 HCT-116 p53 Agonism Beta-lactamase Assay, Ratio, Phase 2 (AID 2283592; active = hit-call score of the fitted dose curve at least 0.9, where 1 is the maximum)
Procedure, shortened: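 HCT116 cells carrying a p53-responsive beta-lactamase reporter were plated, incubated 5 h at 37C, then dosed with compounds in DMSO (217-fold dilution) for 16 h. CCF4-AM substrate was added for 2 h at room temperature; the 460/530 nm emission ratio gave gain-of-signal activity relative to DMSO.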

[18] = read-out: Phosphatase and tensin (PTEN), PTEN (gene 5728); test: LTEA_HepaRG_PTEN: Life Technologies and Expression Analysis (LTEA) Assay for Phosphatase and tensin (PTEN) using HepaRG (AID 2283523); conditions: mRNA level, 48 h; actives raise or lower the signal
Procedure, shortened: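 Read-out is PTEN transcript level by multiplexed TaqMan qRT-PCR after 48 h chemical treatment of human HepaRG cultures in serum-free induction medium. Concentrations spanned 100 uM downward in half-log steps, 0.5% DMSO throughout; activity fitted in both directions against vehicle.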

Measured: AC50

Signal transducer and activator of transcription 3 (Homo sapiens), sequence (P40763 whole entry, looked up): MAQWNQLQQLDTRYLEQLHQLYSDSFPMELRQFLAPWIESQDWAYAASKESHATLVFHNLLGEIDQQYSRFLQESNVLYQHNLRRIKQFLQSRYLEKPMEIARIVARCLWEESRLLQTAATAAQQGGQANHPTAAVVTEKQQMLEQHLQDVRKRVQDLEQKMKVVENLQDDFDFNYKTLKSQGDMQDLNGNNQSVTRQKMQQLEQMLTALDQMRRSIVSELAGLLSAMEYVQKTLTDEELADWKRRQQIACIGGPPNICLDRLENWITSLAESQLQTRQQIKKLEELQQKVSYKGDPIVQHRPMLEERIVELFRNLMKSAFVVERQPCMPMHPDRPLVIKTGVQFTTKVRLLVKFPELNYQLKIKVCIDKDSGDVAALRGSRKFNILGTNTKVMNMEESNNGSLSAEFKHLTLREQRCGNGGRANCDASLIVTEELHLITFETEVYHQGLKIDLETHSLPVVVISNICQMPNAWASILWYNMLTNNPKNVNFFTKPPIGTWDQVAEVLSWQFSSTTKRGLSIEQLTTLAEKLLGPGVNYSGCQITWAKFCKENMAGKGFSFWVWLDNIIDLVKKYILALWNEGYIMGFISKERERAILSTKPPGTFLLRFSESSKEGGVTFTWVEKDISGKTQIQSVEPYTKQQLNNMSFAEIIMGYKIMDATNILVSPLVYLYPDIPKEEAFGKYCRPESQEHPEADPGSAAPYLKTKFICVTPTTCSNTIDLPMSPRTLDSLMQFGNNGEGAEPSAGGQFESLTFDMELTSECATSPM
Nuclear factor erythroid 2-related factor 2 (Homo sapiens), sequence (Q16236 whole entry, looked up): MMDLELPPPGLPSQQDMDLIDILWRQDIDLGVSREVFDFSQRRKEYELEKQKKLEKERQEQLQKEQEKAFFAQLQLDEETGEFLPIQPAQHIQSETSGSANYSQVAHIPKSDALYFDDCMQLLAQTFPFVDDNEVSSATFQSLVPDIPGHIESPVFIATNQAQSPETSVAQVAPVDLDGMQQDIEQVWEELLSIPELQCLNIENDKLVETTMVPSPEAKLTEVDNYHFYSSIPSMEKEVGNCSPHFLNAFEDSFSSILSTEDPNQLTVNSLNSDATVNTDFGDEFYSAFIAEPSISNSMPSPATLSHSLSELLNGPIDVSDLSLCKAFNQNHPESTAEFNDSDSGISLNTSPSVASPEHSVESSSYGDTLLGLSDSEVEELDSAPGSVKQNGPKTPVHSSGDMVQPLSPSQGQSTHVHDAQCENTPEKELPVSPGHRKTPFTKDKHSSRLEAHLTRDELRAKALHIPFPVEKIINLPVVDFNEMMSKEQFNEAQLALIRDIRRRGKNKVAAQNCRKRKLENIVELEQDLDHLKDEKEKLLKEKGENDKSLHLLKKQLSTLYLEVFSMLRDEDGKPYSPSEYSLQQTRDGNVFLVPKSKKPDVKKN
Cellular tumor antigen p53 (Homo sapiens), sequence (P04637 whole entry, looked up): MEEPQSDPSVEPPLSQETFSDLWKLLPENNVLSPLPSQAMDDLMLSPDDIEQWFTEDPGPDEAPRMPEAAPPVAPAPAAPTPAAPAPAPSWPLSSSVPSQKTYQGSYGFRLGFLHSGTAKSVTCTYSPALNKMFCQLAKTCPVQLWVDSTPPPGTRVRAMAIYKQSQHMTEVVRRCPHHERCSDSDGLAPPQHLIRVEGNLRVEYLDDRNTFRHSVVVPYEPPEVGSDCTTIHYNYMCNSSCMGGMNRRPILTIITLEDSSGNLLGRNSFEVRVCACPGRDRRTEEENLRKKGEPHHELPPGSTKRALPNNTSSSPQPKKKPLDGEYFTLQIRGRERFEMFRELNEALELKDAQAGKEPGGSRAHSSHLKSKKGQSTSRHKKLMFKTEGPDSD

CCCN(CCOc1c(Cl)cc(Cl)cc1Cl)C(=O)n1ccnc1
active: [1] 29.5 µM | [2] 30.8 µM | [3] 29.9 µM | [4] 12.1 µM | [6] 64.2 µM | [7] 34.9 µM | [8] 50 µM | [9] 27.6 µM | [11] 3.79 µM | [12] 73.7 µM | [13] 72.5 µM | [14] 78.8 µM | [15] 36 µM | [17] 86.1 µM
inactive: [5] | TIMP1, TIMP1 (gene 7076) | [10] | [16]

O=C(O)CCCOc1ccc(Cl)cc1Cl
active: [2] 50.8 µM | [12] 34.5 µM
not listed: [4]
inactive: all other assays above

O=S1OCC2C(CO1)C1(Cl)C(Cl)=C(Cl)C2(Cl)C1(Cl)Cl (centres undefined)
active: [1] 63 µM | [6] 20.8 µM | [7] 91.7 µM | [9] 72.1 µM | [11] 41.7 µM | [15] 94 µM | [17] 73.9 µM and 86.2 µM
not listed: [18]
inactive: all other assays above
